Measured values published in PubChem BioAssay (NCATS).
Results filed as inconclusive are left out. Calls of active or inactive are those of the source. The call rests on the fitted dose curve; in most records, active means well fitted inhibition curve with a large enough effect; inconclusive means small, poorly fitted or top-dose-only effect; inactive means flat fitted curve, though single readings scatter.

Key:
HaCat [1] = experiment: Cytotoxic Profiling of Annotated Libraries Using Quantitative High-Throughput Screening (AID 1296008); conditions: Five cell lines viability, CellTiter-Glo ATP luminescence, 48-72 h; max response: stronger effect = lower value
Method in brief: (§1)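 Cytotoxicity was measured as CellTiter-Glo ATP luminescence, read after 10 min at room temperature. Compound treatment of the cells lasted 48 or 72 hr at 37 degrees Celsius in a qHTS format.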

KB-3-1 = experiment: as above; conditions: Five cell lines viability, CellTiter-Glo ATP luminescence, 48-72 h; max response: stronger effect = lower value
Method in brief: as §1

NIH3T3 [2] = experiment: as above; conditions: Five cell lines viability, CellTiter-Glo ATP luminescence, 48-72 h; max response: stronger effect = lower value
Method in brief: as §1

HEK293T = experiment: qHTS assay to identify novel small-molecules to repurpose for Merkel cell carcinoma treatment (AID 1296009); conditions: MCC and control cell lines, CellTiter-Glo viability, 72 h; at 44.8 µM (top of the series) unless noted
Method in brief: (§2)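 After compound transfer in DMSO, plates were kept 72 hr at 37 degree celsius. Luminescent ATP signal from CellTiter-Glo served as viability measure, normalized against DMSO and no-cell controls.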

MCC-13 = experiment: as above; conditions: MCC and control cell lines, CellTiter-Glo viability, 72 h; series mostly up to 46 µM
Method in brief: as §2

MCC-26 = experiment: as above; conditions: MCC and control cell lines, CellTiter-Glo viability, 72 h; series mostly up to 46 µM
Method in brief: as §2

MKL-1 = experiment: as above; conditions: MCC and control cell lines, CellTiter-Glo viability, 72 h; series mostly up to 46 µM
Method in brief: as §2

MKL-2 = experiment: as above; conditions: MCC and control cell lines, CellTiter-Glo viability, 72 h; series mostly up to 46 µM
Method in brief: as §2

HACAT [3] = experiment: as above; conditions: MCC and control cell lines, CellTiter-Glo viability, 72 h; at 44.8 µM (top of the series) unless noted
Method in brief: as §2

NIH3T3 [4] = experiment: as above; conditions: MCC and control cell lines, CellTiter-Glo viability, 72 h; at 44.8 µM (top of the series) unless noted
Method in brief: as §2
Further: nearly all actives have a fitted effect of over 60% in size.
On the % scale 0 is the no-effect control and ±100 the full control effect.

CCCN(CCC)CCc1cccc2c1CC(=O)N2
inactive: max response (HaCat [1]) -2.54% | max response (KB-3-1) -0.569% | max response (NIH3T3 [2]) -15.5% | outcome (HEK293T) | Potency (MCC-13) | Potency (MCC-26) | Potency (MKL-1) | Potency (MKL-2)

CC(=O)OCC1=C(C(=O)O)N2C(=O)[C@@H](NC(=O)Cc3cccs3)[C@H]2SC1
inactive: outcome (HaCat [1]) | max response (KB-3-1) 1.19% | outcome (NIH3T3 [2]) | outcome (HACAT [3]) | Potency (MCC-13) | Potency (MCC-26) | Potency (MKL-1) | Potency (MKL-2) | outcome (NIH3T3 [4])

NC(=Nc1ccccc1)Nc1ccccc1
inactive: max response (HaCat [1]) 2.68% | outcome (HaCat [1]) | max response (KB-3-1) -0.105% | max response (NIH3T3 [2]) -0.581% | outcome (NIH3T3 [2]) | outcome (HACAT [3]) | outcome (HEK293T) | Potency (MCC-13) | Potency (MCC-26) | Potency (MKL-1) | Potency (MKL-2) | outcome (NIH3T3 [4]) inactive [at 92 µM]

Cc1ccc(Cl)c(Nc2ccccc2C(=O)O)c1Cl
inactive: max response (HaCat [1]) -3.9% | max response (KB-3-1) -10.1% | max response (NIH3T3 [2]) 3.05% | outcome (HEK293T) | Potency (MCC-13) | Potency (MCC-26) | Potency (MKL-1) | Potency (MKL-2)

CNC1(C)C2CCC(C2)C1(C)C (stereo not drawn)
inactive: outcome (HaCat [1]) | max response (KB-3-1) 0.165% | outcome (NIH3T3 [2]) | outcome (HACAT [3]) | Potency (MCC-13) | Potency (MCC-26) | Potency (MKL-2) | outcome (NIH3T3 [4])

CN(C)CCCN1c2ccccc2Sc2ccccc21
inactive: outcome (HaCat [1]) | max response (KB-3-1) -0.491% | max response (NIH3T3 [2]) -1.44% | outcome (HACAT [3]) | Potency (MCC-13) | Potency (MCC-26) | Potency (MKL-1)

COc1cc(Cc2cnc(N)nc2N)cc(OC)c1OC
inactive: outcome (HaCat [1]) | max response (KB-3-1) 8.08% | max response (NIH3T3 [2]) -0.336% | outcome (HACAT [3]) | outcome (HEK293T) | Potency (MCC-13) | Potency (MCC-26) | Potency (MKL-1) | Potency (MKL-2)

CC(=O)OC(C)C[N+](C)(C)C (stereo not drawn)
inactive: outcome (HaCat [1]) | max response (KB-3-1) 6% | max response (NIH3T3 [2]) 2.06% | outcome (HACAT [3]) | Potency (MCC-13) | Potency (MCC-26) | Potency (MKL-1)

Cc1cc(C)c(/C=C2\C(=O)Nc3ccccc32)[nH]1
inactive: max response (HaCat [1]) -11.3% | max response (KB-3-1) -3.51% | max response (NIH3T3 [2]) -17.1% | outcome (HEK293T) | Potency (MCC-13) | Potency (MCC-26) | Potency (MKL-1) | Potency (MKL-2)

Nc1c2c(nc3ccccc13)CCCC2O (stereo not drawn)
inactive: outcome (HaCat [1]) | max response (KB-3-1) -6.2% | max response (NIH3T3 [2]) 4.53% | outcome (HACAT [3]) | outcome (HEK293T) | Potency (MCC-13) | Potency (MCC-26) | Potency (MKL-2)

COc1ccc(CN(CCN(C)C)c2ccccn2)cc1
inactive: outcome (HaCat [1]) | max response (KB-3-1) -13% | max response (NIH3T3 [2]) 2.14% | outcome (HACAT [3]) | Potency (MCC-13) | Potency (MCC-26) | Potency (MKL-2)

CN(C)CC/C=C1\c2ccccc2COc2ccccc21
inactive: outcome (HaCat [1]) | max response (KB-3-1) 4.58% | max response (NIH3T3 [2]) 0.829% | outcome (HACAT [3]) | Potency (MCC-13) | Potency (MCC-26) | Potency (MKL-1)

CCOC(=O)C1=C(C)NC(C)=C(C(=O)OC)C1c1cccc([N+](=O)[O-])c1 (stereo not drawn)
inactive: outcome (HaCat [1]) | max response (KB-3-1) -12.8% | max response (NIH3T3 [2]) -0.464% | outcome (HACAT [3]) | Potency (MCC-13) | Potency (MCC-26) | Potency (MKL-1) | Potency (MKL-2)

CO[C@@]1(NC(=O)CSCC#N)C(=O)N2C(C(=O)O)=C(CSc3nnnn3C)CS[C@@H]21
inactive: outcome (HaCat [1]) | max response (KB-3-1) 1.86% | max response (NIH3T3 [2]) -0.696% | outcome (HACAT [3]) | Potency (MCC-13) | Potency (MCC-26) | Potency (MKL-1)

CN(C)C/C=C(/c1ccc(Br)cc1)c1cccnc1
inactive: outcome (HaCat [1]) | max response (KB-3-1) -12.9% | outcome (NIH3T3 [2]) | outcome (HACAT [3]) | Potency (MCC-13) | Potency (MCC-26) | Potency (MKL-1) | Potency (MKL-2) | outcome (NIH3T3 [4])

CCCCCN(CCCCC)C(=O)C(CCC(=O)O)NC(=O)c1ccc(Cl)c(Cl)c1 (stereo not drawn)
inactive: outcome (HaCat [1]) | max response (KB-3-1) -8.56% | max response (NIH3T3 [2]) -0.48% | outcome (HACAT [3]) | Potency (MCC-13) | Potency (MCC-26) | Potency (MKL-2)

CN(C)[C@@H]1C(=O)C(C(N)=O)=C(O)[C@@]2(O)C(=O)C3=C(O)c4c(O)ccc(Cl)c4[C@@H](O)[C@H]3C[C@@H]12
inactive: outcome (HaCat [1]) | max response (KB-3-1) -3.68% | outcome (NIH3T3 [2]) | outcome (HACAT [3]) | Potency (MCC-13) | Potency (MCC-26) | Potency (MKL-1) | Potency (MKL-2) | outcome (NIH3T3 [4])

CC(C)NNC(=O)c1ccncc1
inactive: outcome (HaCat [1]) | max response (KB-3-1) -1.28% | outcome (NIH3T3 [2]) | outcome (HACAT [3]) | Potency (MCC-13) | Potency (MCC-26) | Potency (MKL-1) | Potency (MKL-2) | outcome (NIH3T3 [4])

FC(F)(F)c1ccccc1-n1ccnc1
inactive: outcome (HaCat [1]) | max response (KB-3-1) 22% | max response (NIH3T3 [2]) -5.68% | outcome (HACAT [3]) | Potency (MCC-13) | Potency (MCC-26) | Potency (MKL-1) | Potency (MKL-2)

NC(Cc1ccc(Cl)cc1)C(=O)O (stereo not drawn)
inactive: outcome (HaCat [1]) | max response (KB-3-1) -13.5% | max response (NIH3T3 [2]) 4.7% | outcome (HACAT [3]) inactive [at 0.588 µM] | outcome (HEK293T) inactive [at 0.588 µM] | activity change, negative = cytotoxicity (MCC-13) 20.3% [at 0.597 µM] | activity change, negative = cytotoxicity (MCC-26) 17.1% [at 0.597 µM] | activity change, negative = cytotoxicity (MKL-2) 20% [at 0.597 µM]
